ATXN2 expr inh: inhibitors of ATXN2 expression; HEK-293 ATXN2-luciferase reporter, luminescence, 24 h; Potency, µM (series often up to 57 µM), inactives show at the highest dose activity change, negative = inhibition, usual class: inhibitors; actives 0.72% (n = 360,000); AID 1745845; further: potency means the concentration at half of the fitted maximal effect; on the % scale 0 is the no-effect control and ±100 the full control effect; nearly all actives have a fitted effect of over 55% in size
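ATXN2-luciferase reporter cells (luciferase flanked by upstream and downstream ATXN2 gene portions) were treated 24 h at 37 °C with compounds at up to 57 uM. SteadyGlo luminescence gave expression; GF-AFC fluorescence gave viability.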
HT1080 IDH1KD tx: kills HT-1080 cells with IDH1 knockdown; HT-1080 IDH1 knockdown viability, ATP luminescence, 48 h; Potency, µM (highest dose often 46.1 µM), for the others: top-dose activity, negative = toxicity, usual class: cytotoxic; actives 2% (n = 360,000); AID 686971;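 further: potency means the concentration at half of the fitted maximal effect; 0% = DMSO wells and -100% = cell-free medium wells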
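After a 2 h attachment period, IDH1KD HT-1080 cells took pin-transferred compound for 48 h at 37 °C; ATP-based luminescence after 10 min room-temperature reagent incubation reported viability.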
KB-V1 cytotox: kills drug-selected multidrug resistant KB-V1 cells; actives 3.4% (n = 400,000); Potency, µM (top dose mostly 46.1 µM), most hits filed as cytotoxic; AID 1347076; KB-V1 MDR cells viability, CellTiter-Glo, 72 h; further: potency means the concentration at half of the fitted maximal effect; on the % scale 0 is the no-effect control and ±100 the full control effect; nearly all actives have a fitted effect of over 60% in size
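Cells of the MDR subline KB-V1 are plated, dosed with compound at multiple concentrations, and incubated 72 h at 37 degrees C; CellTiter-Glo is then added and luminescence read after 10 min.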
KB-3-1 cytotox: kills parental KB-3-1 adenocarcinoma cells; KB-3-1 viability, CellTiter-Glo ATP luminescence, 72 h; Potency, µM (titrated, usually from 46.1 µM), most hits filed as cytotoxic; actives 1.4% (n = 400,000); further: potency means the concentration at half of the fitted maximal effect; on the % scale 0 is the no-effect control and ±100 the full control effect; nearly all actives have a fitted effect of over 60% in size
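Viability of parental KB-3-1 cells, measured by CellTiter-Glo luminescence, followed a 72 h incubation at 37 °C with pinned compounds in phenol-red-free DMEM containing 10% FBS.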
ATXN viability: cell viability loss in ATXN counter-screen; S2 cells (HEK-293 line with an ATXN2-luciferase reporter) viability, CellTiter-Fluor protease fluorescence, 24 h; Potency, µM (highest dose often 56.7 µM), most hits filed as cytotoxic; actives 0.49% (n = 400,000); AID 651635; further: potency means the concentration at half of the fitted maximal effect; nearly all actives have a fitted effect of over 40% in size
HT1080-NT tox: kills 2HG-producing HT-1080-NT fibrosarcoma cells | Potency, µM (doses to about 46.1 µM), without a hit: at the top dose activity, negative = less viability, most hits filed as cytotoxic | HT-1080-NT fibrosarcoma viability, CellTiter-Glo ATP luminescence, 48 h | actives 1.6% (n = 360,000);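 further: NT is the 2HG producing partner of a matched IDH1 knockdown line; potency means the concentration at half of the fitted maximal effect; 0% = DMSO-treated cells and -100% = media-only wells without cells; nearly all actives have a fitted effect of over 55% in size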
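Compounds were tested in concentration-response format on HT-1080-NT cells for 48 hours at 37 degrees C. Cell viability came from CellTiter-Glo luminescence; curves were classified by r2, response magnitude and activity.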
SK-N-SH 3D tox: kills SK-N-SH neuroblastoma spheroids in orthogonal 3D test | AID 1347135 | actives 70% (n = 65) | Potency, µM (doses to about 30.7 µM), usual class: inhibitors | shares compounds with ATXN2 expr inh | SK-N-SH 3D spheroid viability, PI/Hoechst imaging, 72 h
SJ-GBM2 3D tox: SJ-GBM2 spheroid viability loss, orthogonal 3D screen. shares compounds with ATXN2 expr inh. SJ-GBM2 3D spheroid viability, PI/Hoechst imaging, 72 h. Potency, µM (highest dose often 30.7 µM), most hits filed as inhibitors. actives 80% (n = 65). AID 1347136
Daoy spheroid: Daoy 3D spheroid viability loss; AID 1347137; Daoy 3D spheroid viability, PI/Hoechst imaging, 72 h; actives 50% (n = 65); Potency, µM (titrated, usually from 30.7 µM), hits mostly inhibitors; shares compounds with ATXN2 expr inh
TC32 3D casp: caspase activation in TC32 3D spheroids, orthogonal test | shares compounds with ATXN2 expr inh | TC32 3D spheroids, caspase-3/7 fluorescence imaging, 24 h | Potency, µM (series often up to 30.7 µM), hits mostly inhibitors | actives 30% (n = 65) | AID 1347138
TC32 3D tox: TC32 3D spheroid viability loss; shares compounds with ATXN2 expr inh; TC32 3D spheroid viability, PI/Hoechst imaging, 72 h; Potency, µM (doses to about 30.7 µM), actives largely listed as inhibitors; actives 60% (n = 65); AID 1347139
MG63 spheroid: kills MG-63 (6-TG R) spheroids in orthogonal 3D test; shares compounds with ATXN2 expr inh; MG-63 (6-TG R) 3D spheroid viability, PI/Hoechst imaging, 72 h; Potency, µM (top dose mostly 30.7 µM), usual class: inhibitors; actives 50% (n = 65); AID 1347140
RD spheroid: RD 3D spheroid viability loss | shares compounds with ATXN2 expr inh | RD rhabdomyosarcoma 3D spheroid viability, PI/Hoechst imaging, 72 h | Potency, µM (series often up to 30.7 µM), actives largely listed as inhibitors | actives 50% (n = 65)
Starred values were filed as active, the others as inactive; i = inactive; u = inconclusive; x = no result given; ! = not confirmed by another sample; [ ] = another dose, or the depositor's remark. The list is a sample of the results. The call rests on the fitted dose curve; in most records, active means well fitted curve in the direction sought with a large enough effect; inconclusive means small, poorly fitted or top-dose-only effect, or another doubt; inactive means no such curve, though single readings can be large; an effect the other way counts as inactive or inconclusive.

SMILES	ATXN2 expr inh	HT1080 IDH1KD tx	KB-V1 cytotox	KB-3-1 cytotox	ATXN viability	HT1080-NT tox	others
O=S(=O)(O)C(F)(F)C(F)(F)C(F)(F)C(F)(F)C(F)(F)C(F)(F)C(F)(F)C(F)(F)F	15%[116 µM]	x	x	x	u	x
CCN(CC)CCNC(=O)c1c(O)c2ccccc2n(Cc2ccccc2)c1=O	-22%	u	i	i	u	u
O=C(Nc1ccccc1C(F)(F)F)c1cccn(Cc2ccccc2)c1=O	11%	x	i	i	i	x
Cc1ccc(-n2c(/C=C/c3ccc(Br)s3)nc3ccccc3c2=O)cc1	x	x	i	u	x	x
O=C(NCc1cccnc1)C(Cl)(Cl)Cl	4%	10%	i	i	i	12%
CCOC(=O)N(CC)c1ccc(C(O)(C(=O)OCC)C(F)(F)F)cc1 (stereo not drawn)	9%	17%	i	i	i	17%
Cc1ccccc1C1CC(=O)Nc2ccc3ccccc3c21 (stereo not drawn)	-21%	x	u	u	u	x
COc1cc([C@@H]2c3cc4c(cc3[C@H](O)[C@H]3COC(=O)[C@H]23)OCO4)cc(OC)c1OC	-4%	0.0065µM*	0.26µM*	0.1µM*!	u	u	SK-N-SH 3D tox=0.023µM*;SJ-GBM2 3D tox=0.036µM*;Daoy spheroid=u;TC32 3D casp=0.057µM*;TC32 3D tox=0.057µM*;MG63 spheroid=u;RD spheroid=0.046µM*
O=C1OC(CCN2CCCCC2)OC1(c1ccccc1)c1ccccc1 (stereo not drawn)	-4%	x	x	x	i	x
O=C(O)C1C2CCC(O2)C1C(=O)Nc1cccc(Br)c1 (stereo not drawn)	x	-10%	i	i	i	-3%
Cc1ccc(Cl)cc1N1CCN(C(=O)c2cn(CC(C)C)c(=O)c3c2c2ccccc2n3C)CC1	u	x	i	i	u	x
CCOC(=O)C(NC(=O)C(Cc1ccc(N(CCCl)CCCl)cc1)NC(C)=O)C(C)C (stereo not drawn)	-3%	1%	i	i	i	20%
COc1ccccc1NC(=O)Cn1c(=O)n(-c2cccc(Cl)c2)c(=O)c2sc3ccccc3c21	-2%	x	i	i	i	x
CC12CC[C@H]3[C@@H](CCC4(O)C[C@H](O)CCC34/C=N/NC(=O)c3ccc(O)cc3)C1(O)CCC2C1=CC(=O)OC1 (stereo partly drawn)	19%	6%	i	i	i	0%
COC(=O)C1=C(c2ccc(OCc3ccccc3)cc2)C[C@@H]2CC[C@H]1N2C(=O)NCCCCc1ccccc1	-19%	-11%	u	u	i	-21%
C=C[C@H]1CN2CC[C@@H]1C[C@H]2[C@@H](O)c1ccnc2ccccc12	x	x	x	x	i	x
COc1ccc(Br)cc1C1SCC(=O)Nc2c1c(C)nn2-c1ccccc1C (stereo not drawn)	u	x	i	u	i	x
CC(C)(C)C1CCc2onc(C(=O)O)c2C1 (stereo not drawn)	0%	1%	i	i	u	4%
COc1cc(CCN)cc(OC)c1OC	4%[116 µM]	x	x	x	i	x
c1cncc([C@@H]2CCCCN2)c1	x	x	x	x	i	x
COc1ccc(C(=O)N/N=C/C23CC[C@@H](O)CC2(O)CC[C@@H]2[C@@H]3CCC3(C)C(C4=CC(=O)OC4)CCC23O)cc1 (stereo partly drawn)	x	u	i	u	i	u
CSC(=Nc1ccccc1)c1c(O)n(C)c(=O)n(C)c1=O	7%	u	i	i	i	u
O=C(O)CCCO	x	x	x	x	i	x
CC(C)=CCN1CC[C@]2(C)c3cc(O)ccc3C[C@H]1[C@H]2C	x	x	x	x	i	x
CC1OC(C)OC(C)O1 (stereo not drawn)	8%	x	x	x	i	x
SMILES	ATXN2 expr inh	HT1080 IDH1KD tx	KB-V1 cytotox	KB-3-1 cytotox	ATXN viability	HT1080-NT tox	others
O=C(O)CCCCCCNC1c2ccccc2CCc2ccccc21	0%	x	x	x	i	x
COc1ccc(-n2c(O)c(/C(C)=N/N3CCCCCC3)c(=O)[nH]c2=O)cc1	20%	4%	i	i	i	2%
CCN1C(=O)c2ccccc2Sc2ccc(NC(=O)Nc3ccc(Br)c(C)c3)cc21	u	x	u	i	u	x
CCOCCC(=O)Nc1ccc2c(c1)c(=O)n(C)n2Cc1cccc(C(F)(F)F)c1	9%	14%	i	i	i	u
CCc1ccc2nc(N3CCC(C(=O)N4CCC5(CC4)OCCO5)CC3)sc2c1	-10%	-25%	i	u	i	u
CCOC(=O)CC(SP(=S)(OC)OC)C(=O)OCC (stereo not drawn)	11%	x	x	x	i	x
C[C@]12CC[C@@H]3[C@@H](CCC4=CC(=O)CC[C@@H]43)[C@@H]1CC[C@@H]2OC(=O)CCc1ccccc1	14%	x	x	x	i	x
C[C@@H]1CN([C@H](C)CO)C(=O)c2cc(/C=C/c3ccccc3)cnc2O[C@H]1CN(C)C(=O)NC1CCCCC1	-26%	-10%	u	i	u	-3%
C=CCN1CC[C@]23CCCC[C@H]2[C@H]1Cc1ccc(O)cc13	-2%	x	x	x	i	x
CCC(=O)c1ccc(OC(=O)N(C)c2ccccc2)cc1	5%	20%	i	i	i	16%
CCCCNC(=O)c1cc(-c2cccnc2)nc2ccc(S(=O)(=O)NCCCC)cc12	-12%	x	i	i	u	x
O=C(O)c1cccc2c1NC(C(=O)O)C1CC(Sc3ccccc3[N+](=O)[O-])C(Cl)C21 (stereo not drawn)	9%	0%	i	i	u	2%
Fc1cc(Br)ccc1CBr	12%	x	x	x	i	x

High-throughput results from PubChem BioAssay.
